Assay results from publication PMC4336329 (PLoS ONE, 2015).
Out of some 310,000 compounds screened, about 14,000 (4.5%) showed an effect of 50% or more. The effect is printed as a negative number. This excerpt belongs to a sample that is enriched for strong results.

What follows are compounds tested against human ether-à-go-go-related gene (hERG) potassium channel (human, UniProt Q12809) (assay: primary screen, population patch clamp on CHO cells stably expressing hERG; higher = less effect of the substance).
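Further: peak tail current of the secondary pulse compared with the same well before compound.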

human ether-à-go-go-related gene (hERG) potassium channel, sequence (Q12809 whole entry, looked up): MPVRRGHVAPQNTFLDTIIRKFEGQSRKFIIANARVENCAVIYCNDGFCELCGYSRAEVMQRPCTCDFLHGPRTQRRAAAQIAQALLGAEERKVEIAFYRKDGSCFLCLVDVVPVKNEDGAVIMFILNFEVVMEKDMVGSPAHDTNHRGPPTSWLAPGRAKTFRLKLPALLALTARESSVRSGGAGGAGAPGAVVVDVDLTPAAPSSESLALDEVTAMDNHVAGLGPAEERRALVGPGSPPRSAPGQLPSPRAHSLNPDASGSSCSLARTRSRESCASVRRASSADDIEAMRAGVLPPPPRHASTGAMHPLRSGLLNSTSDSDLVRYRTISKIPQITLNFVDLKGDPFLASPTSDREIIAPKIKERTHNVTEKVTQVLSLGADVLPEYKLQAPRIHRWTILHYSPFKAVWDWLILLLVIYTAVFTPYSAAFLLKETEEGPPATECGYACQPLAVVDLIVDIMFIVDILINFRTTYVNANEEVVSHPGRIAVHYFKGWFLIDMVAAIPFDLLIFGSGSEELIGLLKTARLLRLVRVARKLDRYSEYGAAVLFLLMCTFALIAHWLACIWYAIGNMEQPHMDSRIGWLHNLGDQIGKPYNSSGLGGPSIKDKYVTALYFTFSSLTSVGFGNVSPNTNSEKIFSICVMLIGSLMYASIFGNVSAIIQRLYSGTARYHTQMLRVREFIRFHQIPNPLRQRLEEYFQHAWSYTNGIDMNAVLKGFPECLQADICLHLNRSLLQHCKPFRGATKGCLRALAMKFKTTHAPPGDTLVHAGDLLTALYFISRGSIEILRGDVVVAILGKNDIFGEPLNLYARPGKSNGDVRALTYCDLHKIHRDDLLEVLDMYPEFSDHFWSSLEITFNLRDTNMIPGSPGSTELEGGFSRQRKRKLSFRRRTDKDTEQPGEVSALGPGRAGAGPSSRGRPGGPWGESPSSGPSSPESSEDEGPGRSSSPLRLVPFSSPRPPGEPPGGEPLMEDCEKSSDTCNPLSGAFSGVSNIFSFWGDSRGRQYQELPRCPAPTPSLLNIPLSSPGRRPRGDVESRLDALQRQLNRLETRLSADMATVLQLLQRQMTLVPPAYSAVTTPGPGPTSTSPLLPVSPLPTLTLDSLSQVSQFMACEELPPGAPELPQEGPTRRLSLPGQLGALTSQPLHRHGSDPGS

SMILES	hERG current change (%, negative = inhibition) at 10uM
Cc1cccn2c(=O)c3cc(C(=O)NCCCOC(C)C)sc3nc12	-6.24%
O=C(Nc1ccccc1)N1CCN(CCc2ccccc2)CC1	-14.5%
O=c1ccc(-c2ccc(S(=O)(=O)NCC3CCN(Cc4cccc(F)c4)CC3)s2)n[nH]1	-8.55%
O=C(O)CCCCCn1c(SCC(=O)N2CCCC2)nc2ccsc2c1=O	16.9%
O=C(CSc1nc2ccccc2n1CC(=O)N1CCCC1)N1CCN(C(=O)c2ccco2)CC1	-0.921%
O=C(O)c1cccc(NS(=O)(=O)c2ccc(Oc3ccc(S(=O)(=O)Nc4cccc(C(=O)O)c4)cc3)cc2)c1	20.3%
OCC1(CCc2ccccc2)CCN(Cc2ccccc2Cl)CC1	-86%
COc1ccccc1CN1C[C@@H]2C[C@@H](c3cccc(O)c3)N3CCC[C@@]23C1=O	-33.6%
Cc1c(S(=O)(=O)NCCc2ccccc2)c(=O)n(C)c(=O)n1C	-1.25%
Cc1ccc(N2CC(NS(=O)(=O)c3cc(F)ccc3F)CC2=O)cc1C (stereo not drawn)	-6.74%
CSc1ccc(CN(C)CC(=O)NC(C)c2ccccc2)cc1 (stereo not drawn)	-83.9%
N#C/C(Cn1c[n+](NC(=O)Nc2ccccc2)cn1)=N/O.[Cl-]	16.2%
O=C(Nc1ccccc1)NC(Cc1ccc(O)cc1)C(=O)O (stereo not drawn)	17.4%
O=C(O)C(=O)O.O=[N+]([O-])c1cccc(CN2CCN(Cc3ccc(Br)cc3)CC2)c1	-72.4%
C/C=C(\C)CN1CCC(n2nccc2NC(=O)CCCc2ccccc2)CC1	-62.9%
CC(C(=O)NCCc1ccccc1)N1c2cccc3cccc(c23)S1(=O)=O (stereo not drawn)	-21.2%
Clc1ccc2nc(C3CCN(Cc4ccccc4)CC3)[nH]c2c1	-73.4%
COc1ccc2[nH]cc(CCNC(=O)Cc3ccc(Cl)cc3)c2c1	2.05%
COc1ccc(C(CNC(=O)C(C)c2ccc3cc(OC)ccc3c2)N(C)C)cc1 (stereo not drawn)	-7.44%
O=C(O)Cn1c(=O)n(Cc2ccccc2)c2ccccc21	23.4%
COC(=O)Cn1c2nc3ccccc3nc2c2cccc(C)c21	9.86%
O=[N+]([O-])c1ccccc1NCc1ccccc1Cl	-4.13%

SMILES	hERG current change (%, negative = inhibition) at 10uM
Cc1ccc(-n2ncc(C(=O)Nc3cc(Cl)ccc3C)c2C2CCNCC2)cc1C.Cl	-35.1%
Cc1nc2c(-c3ccccc3)c(C)nn2c(C)c1CCC(=O)N1CCOCC1	-33.9%
O=C(O)C(=O)O.OC(COCc1ccco1)CN1CCN(c2ccccc2)CC1 (stereo not drawn)	-24.8%
Cc1cccc(Nc2ncnc3onc(-c4ccc(F)cc4)c23)c1C	-4.56%
COC(=O)c1ccc(C)c(NC(=O)C2CC(=O)N(C3CCCC(C)C3C)C2)c1 (stereo not drawn)	-11.5%
N#Cc1nc(COc2ccc(F)cc2)oc1N1CCN(Cc2ccccc2)CC1	-75.3%
CC(CCc1ccccc1)NCC#N.Cl (stereo not drawn)	18.9%
COc1ccc(N(CC(=O)Nc2ccc(C)cn2)S(=O)(=O)c2c(C)noc2C)cc1	-24.8%
CC(=O)c1ccc(Nc2c3c(nc4ccccc24)CCCC3)cc1	-53.3%
COc1cccc(CCNCc2cccc(C(F)(F)F)c2)c1.O=C(O)C(=O)O	-3.46%
CCOc1ccccc1C(=O)Nc1nnc(C(C)C)s1	-1.92%
O=C1CC(N2CCN(C/C=C/c3ccccc3)CC2)C(=O)N1Cc1cccs1 (stereo not drawn)	-74.8%
CC(C)CCN1C(Nc2ccccc2)=NC[C@@H]1C	-9.63%
Cc1ccc(C)c(Cn2nnc3c(=O)[nH]c(C4CCCN(C(=O)CC(C)C)C4)nc32)c1 (stereo not drawn)	-14.6%
CCCOc1ccc(/C=N/NC(=O)C(C)Sc2ccccn2)cc1OCC (stereo not drawn)	14.9%
COc1ccc(C(=O)NN(C)c2nc(-c3ccccc3)nnc2C(F)(F)F)cc1	7%
COc1ccccc1NC(=O)CN1CCN(c2ccccc2F)CC1	-18.4%
O=C(C1CCN(c2nnc(-n3cccc3)s2)CC1)N1CCc2ccccc2C1	-60.3%
CN1CCN(C(c2ccc(Cl)cc2)c2cc(Cl)c3cccnc3c2O)CC1 (stereo not drawn)	7.12%
CCN1CCCC(OC(=O)c2cc(-c3ccccc3Cl)nc3ccccc23)C1.Cl (stereo not drawn)	-65.3%
CC1(C)CC(=O)N(c2cccc(Cl)c2)C(=O)C1	10.4%
O=C(Nc1cccc(Cl)c1)N1CCOCC1	20%

SMILES	hERG current change (%, negative = inhibition) at 10uM
COc1ccc(C(CC(=O)N2CCOCC2)c2c(OC)cc(OC)c3c(-c4ccccc4)cc(=O)oc23)cc1 (stereo not drawn)	12%
CC1CC(C)CN(C(=O)CCc2ccccc2)C1 (stereo not drawn)	-2.16%
CN(Cc1c(F)cccc1Cl)S(=O)(=O)c1cccs1	-19.8%
COCCOC1CCN(C(=O)C2CCC(=O)N(Cc3cccc(F)c3)C2)CC1 (stereo not drawn)	20.1%
CN(c1ccccc1)S(=O)(=O)c1cccc(C(=O)OCC(=O)Nc2ccc3[nH]c(=O)[nH]c3c2)c1	19.6%
O=C(O)C(=O)O.c1ccc(OCCOCCN2CCN(C(c3ccccc3)c3ccccc3)CC2)cc1	-72.7%
COCCCN(C(=O)c1ccccc1)c1nc(-c2ccc(OC)cc2)cs1	18.3%
Cc1ccc(S(=O)(=O)N2CCN(S(=O)(=O)N3CCCCCC3)CC2)cc1	20.4%
CN1CCN(CCCNC(=O)c2ccc(CSCc3cccc(Cl)c3)o2)CC1	-40.2%
COc1ccc(CN2CCN(Cc3ccccc3)C(CCO)C2)cc1OC (stereo not drawn)	-30.7%
CCOC(=O)c1cccc(NC(=O)c2ccc(F)cc2F)c1	-16.1%
COc1cc(OC)c2ccc(=O)oc2c1C(CCN1CCCC1)c1ccc(N(C)C)cc1 (stereo not drawn)	-24.1%
Fc1ccc(CN2CCN(C(c3ccccc3)c3ccccc3)CC2)cc1.O=C(O)C(=O)O	15%
Cc1ccccc1C(=O)N1CCC(C(=O)N(C)CC(=O)Nc2cccc(F)c2)CC1	12.4%
CCOC(=O)C1CCN(Cc2ccc(Cl)c(Cl)c2)CC1	-5.6%
Cc1ccccc1C(=O)Nc1ccnn1C1CCN(Cc2cnn(C)c2)CC1	-26.5%
Oc1c(C(c2cccs2)N2CCN(c3ccc(F)cc3)CC2)sc2ncnn12 (stereo not drawn)	-66%
CN(C)C(CNC(=O)CCCN1C(=O)c2cccc3cccc(c23)C1=O)c1ccccc1 (stereo not drawn)	-46.2%
CC(=O)Nc1ccc(/C(C)=N/NC(=O)c2ccc(CN3CCOCC3)cc2)cc1	25.2%
COC(=O)c1ccc(NC2=C(Cl)C(=O)OC2OC(=O)c2ccccc2)cc1 (stereo not drawn)	-22.5%
CCOC(=O)c1[nH]c2ccc(Br)cc2c1NC(=O)CCN1CCCC(C)(C)C1	-75.7%
OCCN1CCN(c2ncnc3c2c(-c2ccccc2)cn3-c2ccc(Br)cc2)CC1	-15.2%

SMILES	hERG current change (%, negative = inhibition) at 10uM
COc1cc2cc(C)nc(Cc3cccc4ccccc34)c2cc1OC	8.53%
Cc1ccc(C(=O)NCc2n[nH]c(=S)n2-c2ccccc2)cc1[N+](=O)[O-]	7.76%
Cc1ccc(-n2c(Cc3noc4ccccc34)n[nH]c2=S)cc1	8.59%
COc1ccc(Nc2nc(N)nc(CSC(=S)N3CCCCC3)n2)cc1	0.179%
O=[N+]([O-])c1ccc(NCc2ccncc2)cc1	-3.55%
Cn1c(=O)cc2c3c(c(N4CCCCC4)ccc31)C(=O)c1ccccc1-2	-63.2%
Cc1ccccc1C(=O)NNc1ccc([N+](=O)[O-])cc1	-17.3%
CC1=NN(C(N)=S)C(=O)C1N=Nc1ccccc1C(=O)O (stereo not drawn)	22.1%
COc1cc2c(cc1OC)CN(CC(=O)Nc1ccc(C#N)cc1)CC2	-63.1%
CC(C)(CNC(=O)COc1ccccc1Cc1ccccc1)N1CCOCC1	-55.6%
COc1ccc(C(=O)OCCN2CCN(C3=NS(=O)(=O)c4ccccc43)CC2)cc1OC	-32.9%
COc1ccccc1-c1coc2c(CN3CCCCC3C)c(O)ccc2c1=O (stereo not drawn)	6.44%
COC(=O)CN(C(=S)Nc1ccccc1)C1CC(=O)N(c2ccc(OC)cc2)C1=O (stereo not drawn)	-6.5%
Cc1nn(-c2ccccc2)c(C)c1C(=O)NCc1ccccc1F	3.78%
COc1ccc(C2=NOC(Cn3nc(C(=O)NCc4ccccc4OC)cc3-c3ccccc3)C2)cc1 (stereo not drawn)	-16.2%
COc1ccc(-c2nc3ccccc3c(=O)n2CCOc2cccc(C)c2C)cc1	15%
COC(=O)c1[nH]c2c(c1C)C(=O)CC(c1ccc(OC)c(OC)c1)C2 (stereo not drawn)	-0.262%
O=C(c1ccco1)N1CCN(CC(=O)N2CCCc3c2c(=O)oc2ccc(O)cc32)CC1	-5.14%
O=C1c2ccc(Oc3ccc([N+](=O)[O-])cc3)cc2C(=O)N1CCO	-52.8%
C/C(=N\NC1=NCCN1)c1ccc(N)c([N+](=O)[O-])c1	-15.2%
COc1ccc(C(=O)C2CCCN(Cc3cn(C)nc3-c3ccccc3)C2)cc1F (stereo not drawn)	-72.4%
